Screening data: PubChem BioAssay, Broad Institute
aSyn UTR act = Activators working through SNCA 5'UTR binding (MLPCN); alpha-synuclein 5'UTR reporter, activators screen; activity score, % (tested at 7.5 µM), hits read low; hit rate 7.1% among 300,000; AID 1814; in the data active = activity score below about -60%
Starred values were filed as active, the others as inactive. Not all results are given here.

SMILES | aSyn UTR act
C=CCc1ccc(OCCn2cccc2C=O)c(OC)c1 | -140*
Cc1nc(NC(=O)/C=C/c2ccccc2)sc1C(=O)NCCO | -67*
N#C/C(=C\c1ccc(Cl)cc1)c1nc(-c2ccco2)cs1 | -66*
O=C(COc1ccc(Cl)cc1[N+](=O)[O-])NC1CCCCC1 | -119*
CNc1ncc(C(=O)c2ccccc2)s1 | -66*
COc1cccc(-c2nc(-c3ccncc3)no2)c1 | -114*
C/C(=N\NC(=O)c1ccc(O)cc1)c1cccc(NC(=O)c2ccc(Cl)cc2)c1 | -161*
COc1ccc(N=c2cc(-c3ccc(O)cc3)oc3ccccc23)cc1 | -62*
CCOC(=O)C1=C(c2ccccc2)O/C(=C(/C#N)C(F)(F)F)S1 | -64*
N/C(=N\NC(=O)Nc1ccccc1)c1ccccn1 | -168*
COc1ccccc1Nc1ncnc2c1c(C)c(C)n2CCO | -103*
CC(CNC(=O)c1ccc(OC2CCN(Cc3ccccn3)CC2)cc1)c1ccccc1 (stereo not given) | -97*
COC(=O)N1CCc2c(sc(NC(=O)C3COc4ccccc4O3)c2C(N)=O)C1 (stereo not given) | -137*
Cc1ccc(-c2nc3ncccc3o2)cc1NC(=O)c1ccc([N+](=O)[O-])o1 | -511*
COc1ccc2cc(C(=O)/C=C/c3cc(OC)c(O)c(OC)c3)ccc2c1 | -71*
Clc1ccc(CSc2ncccn2)cc1 | -80*
O=C(Nc1nnc(S(=O)(=O)N2CCCCCC2)s1)c1ccccc1 | -65*
Brc1ccc(-c2csc(-c3c[nH]c4ccccc34)n2)cc1 | -183*
Cc1ccn2cc(-c3cccc(NC(=O)c4cccs4)c3)nc2c1 | -85*
CC(=O)Cn1ncc(N2CCCCC2)c(Cl)c1=O | -80*
O=[N+]([O-])c1ccccc1OCCCOc1cccc2cccnc12 | -96*
O=C(CSc1nnc(-c2cccnc2)o1)Nc1ccc(Br)cc1 | -77*
O=C(O)C(=O)/C(=C\c1ccccc1)c1ccc2ccccc2n1 | -90*
O=C(NC1CCCC1)c1cc(-c2ccc(Cl)cc2)on1 | -234*
CC(C)(C)NCC(=O)N/N=C/c1ccc(OCc2ccccc2)cc1 | -72*
SMILES | aSyn UTR act
COCCC1CCCCN1C(=O)c1cc(COc2cccc(C(C)=O)c2)on1 (stereo not given) | -96*
O=C(CCCN1C(=O)/C(=C/c2ccc3c(c2)OCO3)SC1=S)Nc1cccc(C(=O)O)c1 | 73
CCc1ccc(S(=O)(=O)/N=C2\C=C(Nc3ccc(O)cc3)C(=O)c3ccccc32)cc1 | 101
COC1=C(Nc2ccc(C)cc2)C(=O)c2ccccc2C1=O | -156*
CCN1C(=O)/C(=C/c2nc3ccccc3c(=O)n2-c2ccccc2)c2ccccc21 | -104*
CCN(CCn1cccn1)Cc1cn[nH]c1-c1ccc(-c2ccccc2)cc1 | -67*
O=C(O)/C=C/C(=O)Nc1ccc2c(c1)C(=O)c1ccccc1C2=O | -65*
COCCNC(=O)c1ccc2c(c1)ncn2-c1cccc(C)c1 | -75*
CN(C)CC/C=C1\c2ccc(F)cc2Sc2cc(F)c(Cl)cc21 | 103
O=C(Cn1cnc2ccccc21)c1ccc(Cl)cc1 | -71*
COc1ccc(-c2cc(-c3ccc(OC)cc3)[nH]n2)cc1 | -155*
O=c1oc2ccc(Cl)cc2cc1-c1ccccc1 | -70*
Cc1ccc(N=Nc2c(O)[nH]c3ccc(F)cc23)cc1 | -137*
N#C/C(=N/Nc1ccc(OC(F)(F)F)cc1)C(N)=S | -71*
FC(F)Oc1ccc(NC(=S)N2CCc3ccccc32)cc1 | -133*
COc1ccc(NC(=O)c2cc(C)on2)cc1 | -106*
OCCN1CCN(CC(O)COc2ccc(C34CC5CC(CC(C5)C3)C4)cc2)CC1 (stereo not given) | 85
COCn1c(COc2ccc3ccccc3c2)nc2ccccc21 | -92*
CCCCNC(=O)C1CC(c2cccc([N+](=O)[O-])c2)=NO1 (stereo not given) | -171*
Cc1ccc(NC(=O)c2ccc([N+](=O)[O-])cc2Cl)nc1 | -119*
O=C(NC(C(=O)c1ccccc1)N1CCOCC1)c1ccccc1 (stereo not given) | -67*
COc1ccc2c(c1)CC/C(=C/c1ccccn1)C2=O | -81*
Brc1ccc(Cn2c(-c3cncs3)nc3ccccc32)cc1 | -112*
CCN1CCN(Cc2ccc(NC(=O)Nc3ccccc3Cl)cc2)CC1 | -87*
CSc1ccc(/C=N/N2CCN(C)CC2)cc1 | -95*
SMILES | aSyn UTR act
Cc1ccc(NC(=S)N2CCCC2)cc1 | -64*
Cc1ccc(-c2csc(N)n2)s1 | -71*
COc1cccc2oc3ccc(C#CC4(N)CCCCC4)cc3c(=O)c12 | -62*
O=C(Nc1nc2ccccc2[nH]1)c1ccc(Cl)c([N+](=O)[O-])c1 | -109*
Cc1ccc(-c2nc(N/N=C/c3cccc([N+](=O)[O-])c3)c3ccccc3n2)cc1 | -153*
CCCCC(=O)NC(c1ccc(N(C)C)cc1)c1ccc2cccnc2c1O (stereo not given) | 62
COc1ccc(-c2csc(Nc3ccc(S(N)(=O)=O)cc3)n2)cc1OC | 62
COc1cc2c(cc1NC(=O)COC(=O)C(CCSC)NC(=O)c1ccccc1Cl)oc1ccccc12 (stereo not given) | -136*
COc1ccc(C(=O)Nc2nnc(SCC(=O)Nc3ccc(NC(C)=O)cc3)s2)c(OC)c1 | -63*
O=C(CSCCO)Nc1ccc(C23CC4CC(CC(C4)C2)C3)cc1 | -66*
S=C(Nc1ccc(Cl)cc1)c1nc2ccccc2s1 | -127*
